sEH activator = soluble epoxide hydrolase activators, primary screen, biochemical, human sEH. purified human sEH enzymatic activity, activator screen. activation, % at 2 µM. hit rate 0.04% among 91,000. AID 717, 2007; in the data active means activation above about 37%
PLAP act = PLAP enzyme activators, biochemical, luminescence, HTS; activation fold at 20 µM; hit rate 1.2% among 96,000; Alkaline phosphatase, placental type (Homo sapiens), P05187; purified PLAP enzyme, luminescent substrate read-out; active compounds read high; in the data active means activation fold above about 2
Target sequence (P05187 whole entry, looked up): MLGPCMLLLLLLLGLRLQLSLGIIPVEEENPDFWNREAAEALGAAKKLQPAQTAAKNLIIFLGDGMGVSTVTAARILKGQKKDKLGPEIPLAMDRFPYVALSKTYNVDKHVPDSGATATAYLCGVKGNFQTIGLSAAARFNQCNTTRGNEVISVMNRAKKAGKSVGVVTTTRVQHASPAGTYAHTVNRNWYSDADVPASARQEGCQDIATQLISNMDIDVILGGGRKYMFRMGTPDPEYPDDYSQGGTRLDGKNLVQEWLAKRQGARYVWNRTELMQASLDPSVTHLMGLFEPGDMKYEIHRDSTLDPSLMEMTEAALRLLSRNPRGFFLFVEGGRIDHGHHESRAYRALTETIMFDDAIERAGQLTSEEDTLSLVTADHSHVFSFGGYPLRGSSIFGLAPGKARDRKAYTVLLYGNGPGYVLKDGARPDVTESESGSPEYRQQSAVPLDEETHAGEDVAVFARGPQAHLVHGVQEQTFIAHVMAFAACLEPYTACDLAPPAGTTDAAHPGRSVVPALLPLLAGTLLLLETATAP
PTPN22 act = LYP phosphatase activators, primary screen, biochemical, DiFMUP fluorescence, 2 µM. Tyrosine-protein phosphatase non-receptor type 22 (Homo sapiens), Q9Y2R2. recombinant LYP; 0 = plate median, 100 = signal doubled. activation, % at 2 µM. hit rate 0.11% among 96,000. AID 697, 2007;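 active means activation at 2 µM above a set limit, the mean plus 5 SD, cut at about 37% in these data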
sEH inhibitor = soluble epoxide hydrolase inhibitors, primary screen, biochemical, human sEH; Bifunctional epoxide hydrolase 2 (Homo sapiens), P34913; recombinant human sEH enzymatic activity assay; inhibition, % at 2 µM; hit rate 0.34% among 91,000; in the data active means inhibition above about 80%
EphB4 antag = EphB4-ephrin-B2 interaction antagonists, primary screen, biochemical, TNYL-RAW peptide probe, fluorescence polarization | inhibition, % at 7 µM | Ephrin type-B receptor 4 (Homo sapiens), P54760 | EphB4 LBD / TNYL-RAW-Alexa532 peptide | hit rate 0.15% among 97,000;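 active means inhibition above the screen-wide mean inhibition plus 3 SD, cut at about 15% in these data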;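 further: 0% = DMSO wells and 100% = excess unlabeled TNYL-RAW peptide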
LYP inh 2 = PTPN22 phosphatase inhibitors, primary screen, biochemical, DiFMUP fluorescence, 2 µM | Tyrosine-protein phosphatase non-receptor type 22 (Homo sapiens), Q9Y2R2 | recombinant LYP catalytic domain | inhibition, % at 2 µM | hit rate 0.21% among 96,000 | AID 640, 2007;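 active means inhibition at 2 µM at or above a set limit, the screen mean plus 3 SD, cut at about 24% in these data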;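 further: 0% = DMSO with enzyme and 100% = enzyme fully blocked by orthovanadate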
Active calls of the source: *; x = no result shown. Sampled rows, rich in hits. Any-hit rate of the full collection: about 1.6%.

SMILES	sEH activator	PLAP act	PTPN22 act	sEH inhibitor	EphB4 antag	LYP inh 2
Cc1nnc(NC(=O)c2ccc(S(=O)(=O)N3CCCCCC3)cc2)o1	-13.9	1.3	-7.7	15.1	-3.4	5.8
Cc1ccc2nc3c(cc2c1)c(NC(=O)c1ccccn1)nn3CC(C)C	17.4	2.3*	1.1	-18.1	0.8	1.2
N#Cc1c(N2CCOCC2)nc(N2CCCCC2)c2c1CCN(C1CCCCC1)C2	-40.8	2*	-10.1	40.9	-5.3	11.9
CCOC(=O)c1c(NC(=O)CSc2ncn[nH]2)sc(C)c1C	2.8	2*	3.4	-4.3	-2.9	0.8
C=COCCNC(=O)Nc1ccc(Cl)c(Cl)c1	-5.4	x	7.4	8.0	8.1	-4.4
O=C(CN1CCOCC1)Nc1ncc(Cc2ccccc2Cl)s1	1.3	2*	0.1	-1.7	-0.3	2.3
CCCc1nnc(NC(=O)CN2CCN(C)CC2)s1	11.0	0.9	2.2	-10.0	-2.4	1.5
Cc1ccc(Nc2cc(C)nn2-c2nc(C)cc(C)n2)cc1	8.5	1.3	0.2	-8.5	-6.0	-0.3
Cn1c(=O)c2cc(S(=O)(=O)NC(C(=O)NCc3cccnc3)c3ccccc3)ccc2n(C)c1=O (stereo unspecified)	-4.5	1	8.8	3.8	-1.8	-9.3
COc1ccccc1N(CC(=O)N/N=C/c1ccc(OCC(=O)NCc2ccco2)cc1)S(=O)(=O)c1ccc(C)cc1	4.5	2*	-0.3	-4.8	-5.6	0.9
c1ccc2c(CCNc3ncnc4nc[nH]c34)c[nH]c2c1	x	1.7	x	x	x	x
CCOc1ccc2nc(SCC(=O)Nc3ccc4c(c3)OCCO4)[nH]c2c1	-3.5	2.1*	-0.6	5.6	4.7	3.5
Cc1cc([N+](=O)[O-])nn1CC(=O)NNC(=S)Nc1ccc(Cl)cc1	6.5	1.3	-9.6	-3.1	-8.7	14.3
CCCOC(=O)Nc1nc2ccccc2o1	-2.5	1.9	-7.1	4.1	11.7	4.8
Cc1cnn(CCC(=O)NNC(=S)Nc2ccccc2)c1	-16.1	1.9	2.9	16.8	-0.3	1.2
Cc1cc(C)c(S(=O)(=O)Nc2ccc[nH]c2=O)c(C)c1	-9.6	2*	-2.8	14.0	-4.6	2.0
Cc1cccc(NC(=O)C2c3ccccc3C(=O)N3CCc4ccccc4C23)n1 (stereo unspecified)	-7.6	1	-0.7	6.0	-1.4	-0.5
CC(CCc1ccccc1)NC(=O)CN1CCN(Cc2ccc(Cl)cc2)C1=O (stereo unspecified)	-1.6	1.5	21.1	0.1	-2.8	-25.2
Cc1nc(NC(=O)CC(C)C)sc1-c1csc(Nc2ccc(Cl)cc2)n1	-17.2	1	-49.0	21.9	0.9	50.6*
CCCC(=O)Nc1nc2ccc(OCC)cc2s1	8.6	0.9	-12.6	-8.9	-7.9	10.5
CCOC(=O)C1=C(C)NC(SCC(=O)O)=NC1c1ccccc1 (stereo unspecified)	x	1.1	x	x	x	x
CCN(CC)S(=O)(=O)c1ccc2oc(C(=O)NCCCN3CCOCC3)c(C)c2c1	-18.3	2*	11.7	19.9	-1.8	-14.8
CSc1nc2ccccc2cc1/C=C(\C#N)c1cccc(Cl)c1	6.2	1.1	3.5	-5.7	5.4	-7.8
CCOc1ccc(C(=O)NCCC(=O)NCCCC(=O)O)cc1	8.2	0.9	-2.0	-6.6	0.0	0.1
Cc1cccc(-n2c(CCn3nc(C)c([N+](=O)[O-])c3C)n[nH]c2=S)c1	-7.1	2.1*	-13.2	8.8	-4.2	15.6
SMILES	sEH activator	PLAP act	PTPN22 act	sEH inhibitor	EphB4 antag	LYP inh 2
COc1ccc2nc(SCC(=O)N(C)C3CCCCC3)c(C#N)cc2c1	9.8	1.3	16.5	-10.4	-0.7	-18.7
O=C(COC(=O)C(Cc1ccccc1)NC(=O)c1ccco1)NC1CC1 (stereo unspecified)	4.9	1	-1.6	-4.0	16.6*	-0.9
O=C(Nc1ccc2oc(-c3ccc4ccccc4c3)nc2c1)c1ccc2c(c1)OCCO2	-27.8	0.9	-29.3	28.6	-8.8	31.1*
Cc1nn(C)c(C(=O)NNC(=S)Nc2ccc(F)cc2)c1[N+](=O)[O-]	11.9	x	13.1	-10.4	3.0	-13.3
CCOc1ccc(-c2nc(CSCC(=O)NCc3ccco3)c(C)o2)cc1	x	1.4	x	x	x	x
C=C(C)COc1ccc(-c2[nH]ncc2Oc2ccccc2OC)c(O)c1	2.2	2*	4.3	-3.5	-4.0	-4.9
Cc1cccc(-n2c(C)n[nH]c2=S)c1	-1.6	1	-3.2	4.5	4.2	5.5
COc1cc2ccccc2c2c1CCCC2=O	8.6	0.9	0.1	-8.9	-8.1	0.5
O=C(c1cccc(Cl)c1)N1CCN(Cc2ccccc2F)CC1	-6.4	1.1	-9.7	7.6	4.6	8.5
c1ccc(-c2ccc(C3=Nn4c(nnc4-c4cc(-c5ccccc5)n[nH]4)SC3)cc2)cc1	-6.3	0.8	-40.3	7.4	2.0	42.2*
O=C(OCC(=O)N1CCN(C(=O)c2ccco2)CC1)c1ccccc1OCc1ccc(Cl)cc1	x	1.6	x	x	x	x
N/C(COc1ccc(F)cc1)=N\NC(=O)c1cccnc1Oc1ccccc1	-0.5	2*	-2.2	1.8	0.3	-0.3
Cn1c(=O)c2cc(S(=O)(=O)NC(C(=O)Nc3cccnc3)c3ccccc3)ccc2n(C)c1=O (stereo unspecified)	-1.3	2.6*	6.3	0.6	-5.1	-6.9
CCOC(=O)c1ccc(NC(=S)NCCc2ccccc2)cc1	-17.6	0.9	-2.1	19.3	4.3	5.8
O=c1cc2c(nn1Cc1cccc(Cl)c1)-c1ccccc1CC2	-6.0	1.2	-3.3	6.2	9.3	2.5
CCOc1ccc(-c2[nH]ncc2Oc2ccccc2OCC)c(O)c1	9.1	2.5*	-1.5	-7.3	1.6	0.9
CC(C(=O)Nc1nc2ccccc2[nH]1)N1C(=O)C2CC=CCC2C1=O (stereo unspecified)	3.4	2*	4.9	-4.0	4.4	-5.8
CC(C)C(C(=O)O)N1C(=O)/C(=C/C=C/c2ccco2)SC1=S (stereo unspecified)	-5.4	1	-25.1	5.8	4.5	29.1*
Cc1ccc(S(=O)(=O)N(CC(=O)N2CCC(C)CC2)c2cccc(C)c2)cc1	1.3	2.2*	-5.4	-2.2	-1.8	7.8
O=C(OCCCCN1C(=O)c2ccccc2C1=O)c1n[nH]c2ccccc12	-4.6	2*	3.2	2.2	0.1	-0.6
COC(=O)c1cc(CSc2nc3ccccc3[nH]2)oc1C	-9.7	2.3*	-6.5	10.4	1.5	4.1
CC(C)C(=O)Nc1ccc(-c2nc3cccnc3o2)cc1	13.7	1.3	-4.8	-15.3	5.2	8.7
O=C(Nc1nnc(-c2cccs2)o1)c1cccc(C(F)(F)F)c1	x	2.1*	x	x	3.3	x

Screening data: PubChem, several laboratories
